These results are taken from PubChem BioAssay (NCI).

Holding throughout (assay): NCI-60 one-dose screen, 48 h (100 = growth as untreated, 0 = no growth, -100 = all killed)
Common to all, as to conditions: 10 µM unless noted

Test [1] concerns T-47D breast.
Test [2] concerns BT-549 breast.
The test system of test [3] is MDA-MB-435 melanoma.
Test [4] concerns SW-620 colon.
The subject of test [5] is MCF7 breast.
Test [6] has as its system HCT-116 colon.
The test system of test [7] is HCC-2998 colon.
Test [8] has as its system KM12 colon.

Each structure is given as a SMILES string. This is part of a sample that, as a whole, favours compounds with a hit. Of some 83,000 tested, about 20% had one in any assay.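 Interpretation: 100, growth as untreated; towards 0, rising growth inhibition; 0, no net growth; 0 to -100, cell death. Compounds scoring below 10 were considered active.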 Unmarked numbers belong to inactive results. Calls of active or inactive are those of the source.

As to `OC(c1cc2cc(Br)ccc2c2cc(Br)ccc12)C1CCCCN1` (stereo not given), the growth in test [1] is -75.3% (active); in test [2], 69%; in test [3], -78% (active); in test [4], -75% (active); in test [5], -88.2% (active); in test [6], -72.7% (active). Further, the figures for the growth in test [7] and in test [8] were -81.5% (active) and -91.7% (active), respectively.
As to `O=C(NNC(=S)Nc1ccccc1)c1cc2ccc1CCc1ccc(cc1)CC2`, the growth in test [1] was 53.6%; in test [2], 80.4%; in test [3] it was 70.3%; in test [4] it was 63.6%; in test [5] it was 61.7%; in test [6], 44.5%. For the same compound, the growth is 70.2% in test [7] and 77.1% in test [8].
Regarding `O=C(c1ccccc1)c1c(/C=C/c2ccccc2)c2ccccc2[nH]c1=O`, the growth in test [1] was 93.5%; in test [2], 92.4%; in test [3] it was 98.2%; in test [4] it was 101%; in test [5], 97.3%; in test [6], 100%. The growth in test [7] was 111%; in test [8], 96%.
Regarding `Cc1c(C(=N)C(C#N)C#N)c(=N)oc2c1ccc1ccccc12`, the growth is 71.9% in test [1]; 73.9% in test [2]; 83.6% in test [3]; 92.2% in test [4]; 57.9% in test [5]; 79.6% in test [6]. Further, the growth in test [7] is 80.3%; in test [8], 101%.
Regarding `CCC(C)/C(=C\C#N)NCCCN/C(=C/C#N)C(C)CC` (stereo not given), the growth in test [1] is 97%; in test [2] it was 105%; in test [3] it was 105%; in test [4], 107%; in test [5], 100%; in test [6] it was 91.1%. Moreover, the growth in test [7] was 99.1%; in test [8], 105%.
Take `Clc1ccc(-c2nc3ccccc3s2)cc1Cl`: the growth in test [1] is 61.3%; in test [2], 97.4%; in test [3] it was 121%; in test [4] it was 82.6%; in test [5] it was 67.8%; in test [6] it was 99%. Also, the growth in test [7] was 93.9%; in test [8], 97.1%.
For `O=C1C2(c3ccccc3)C(c3ccccc3)=C(c3ccccc3)C1(c1ccccc1)C1CC=CC12` (stereo not given), the growth in test [1] was 68.3%; in test [2] it was 99.4%; in test [3], 92.9%; in test [4], 93.8%; in test [5] it was 82.8%; in test [6], 76%. Moreover, the figures for the growth in test [7] and in test [8] were 87.7% and 80%, respectively.
As to `Oc1ccc(Cl)cc1-c1cc(-c2ccc(F)cc2)n[nH]1`, the growth in test [1] was 24.3%; in test [2] it was 84.7%; in test [3], 83%; in test [4], 75.5%; in test [5], 15.8%; in test [6], 51.5%. For the same compound, the growth in test [7] was 37.8%; in test [8] it was 37%.
Turning to `CCCCCCCCN(CCCCCCCC)CCCCCCNc1cc(OC)cc2cccnc12`, the growth in test [1] is 104%; in test [2] it was 79.7%; in test [3], 95.2%; in test [4] it was 10.8%; in test [5] it was 61.7%; in test [6] it was -30.1% (active). The results for the growth in test [7] and in test [8] were 93.4% and 58.9%, respectively.
Take `O=c1[nH]c2ccc(Br)cc2c2c1C(c1ccc(Cl)cc1)c1c(ncn3nc(-c4ccco4)nc13)O2` (stereo not given): the growth is 60.9% in test [1]; 76.9% in test [2]; 85.2% in test [3]; 73.6% in test [4]; 68.7% in test [5]; 67.5% in test [6]. Moreover, the growth is 86.6% in test [7] and 94.5% in test [8].
In the case of `O=C(CSc1nc2ccccc2[nH]1)c1ccc(N2CCOCC2)cc1`, the growth was 94.1% in test [1]; 93% in test [2]; 100% in test [3]; 94.5% in test [4]; 92.2% in test [5]; 94.3% in test [6]. Also, the growth in test [7] is 98.3%; in test [8], 104%.
Regarding `COc1ccc(/C(C#N)=C/c2cc(OC)c(OC)c(OC)c2)cc1`, the growth was 44.1% in test [1]; 40.7% in test [2]; -48.8% (active) in test [3]; 26.3% in test [4]; 18.6% in test [5]; 20.2% in test [6]. Moreover, the results for the growth in test [7] and in test [8] were 72% and 29.3%, respectively.
With `CCN1CCN(c2nc(NNC(=O)c3ccccc3)nc(N3CCN(C(c4ccccc4)c4ccccc4)CC3)n2)CC1`, the growth was 40.7% in test [1]; 79.1% in test [2]; 60.2% in test [3]; 5.78% (active) in test [4]; 28.9% in test [5]; 20.2% in test [6]. The growth is 31.7% in test [7] and 58.4% in test [8].
Regarding `COc1cc(-c2nn(-c3cccc(NC(=O)Nc4ccc(Cl)c(C(F)(F)F)c4)c3)cc2-c2ccncc2)ccc1Cl`, the growth was 0.618% (active) in test [1]; 7.16% (active) in test [2]; -52.3% (active) in test [3]; 15.4% in test [4]; 0.143% (active) in test [5]; 5.3% (active) in test [6]. Besides, the growth in test [7] was 8.88% (active); in test [8] it was 2.88% (active).
Consider `CCNc1nc(S(=O)(=O)CC)nc2ccccc12`, for which the growth in test [1] was 92.4%; in test [2] it was 91.2%; in test [3], 81.9%; in test [4], 106%; in test [5], 95.8%; in test [6], 91.7%. Further, the growth is 115% in test [7] and 94.9% in test [8].
